Data: paper PMC5540273 (PLoS ONE, 2017)

tested on: CSNK1G3; details: concentration: 1 μM, replicates: in singlicate; n = 1
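Note: KINOMEscan kinase panel screen.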

SMILES | %Inh [%]
Cc1nn2c(=O)cc(N3CCOCC3)nc2n1Cc1cccc(Cl)c1Cl [GSK2342769] | 9
CCS(=O)c1ccc(-c2coc3ccc(-c4nnc(C)o4)cc23)cc1 (centres unmarked) | 0
COc1cc(Nc2nccc(N3CCC(NC(=O)C(C)c4ccc(Cl)cc4)C3)n2)cc(OC)c1OC (centres unmarked) [GSK1379757] | 25
COc1cc2ncn(-c3cc(OCc4ccncc4Br)c(C(N)=O)s3)c2cc1OC [GW854278] | 0
Cl.c1ccc(Cn2cnc3cc(Nc4ncnc5ccccc45)ccc32)cc1 [GW272142] | 27
CCC(=O)c1c(-c2ccccc2)c2cc(Cl)ccc2c(=O)n1Cc1cc(C(=O)NC2CC2)n(C)n1 | 0
Nc1nccc2scc(-c3ccc4c(c3)CCN4C(=O)Cc3ccccc3)c12 [GSK2576924] | 26
COc1ccc(-c2cc3c(C)nc(N)nc3n([C@H]3CC[C@H](O)CC3)c2=O)cn1 | 0
Nc1nc(-c2ccccc2F)c(-c2ccnc3ccccc23)s1 [GW560459] | 25
COc1cccc(C2=C(N(C)c3ccccc3)C(=O)NC2=O)c1 [SB-334865] | 2
CCn1c(-c2nonc2N)nc2ccccc21 [SB-693162/GW549034] | 0
COc1cc2nccc(Nc3ccc(OCc4ccc(NC(C)=O)cc4)cc3)c2cc1OC.Cl [GW440135] | 15
Cc1ccc(Oc2ccc(Nc3ncnc4cc[nH]c34)cc2C)cn1 | 0
O=C(Nc1n[nH]c2cc(-c3ccccc3F)ccc12)C1CC1 [SB-733371] | 10
